Laboratory results published in the supplement of paper PMC10981050.
Where “and” joins values, the source holds several entries; their conditions need not be identical. Equal values may be shown once. Where a name gives a salt, the structure may show the parent alone.

Legend:
Experiment in all cases: cell viability relative to vehicle control; higher = less cytotoxic
Conditions in all cases: 10 µM
[1] = system: K562
How it was run: (§1)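 Four leukaemia lines, as CRISPR-edited mutant clones and isogenic wild-type clones, were tested against Selleck bioactive, kinase and epigenetic probe libraries after removal of identity-inconsistent compounds. Cells were exposed to a single 10 µM dose for 48 h, and CellTiter-Glo luminescence was then read. Viability was calculated relative to the on-plate vehicle control.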

[2] = system: MARIMO
How it was run: as §1

[3] = system: MOLM14
How it was run: as §1

[4] = system: OCI-AML2
How it was run: as §1

Row | Compound | cell viability ([1]; SRSF2 genotype: SRSF2 P95H/wt) | cell viability ([1]; SRSF2 genotype: SRSF2 wt/wt) | cell viability ([2]; SRSF2 genotype: SRSF2 P95H/wt) | cell viability ([2]; SRSF2 genotype: SRSF2 wt/wt) | cell viability ([3]; SRSF2 genotype: SRSF2 P95H/wt) | cell viability ([3]; SRSF2 genotype: SRSF2 wt/wt) | cell viability ([4]; SRSF2 genotype: P95H/wt) | cell viability ([4]; SRSF2 genotype: wt/wt)
1 | O=C(Nc1ccc2c(O)cc(S(=O)(=O)O)cc2c1)Nc1ccc2c(O)cc(S(=O)(=O)O)cc2c1 | 103% and 108% | 99.1% | 110% | 101% | 101% | 104% | 112% | 111%
2 | CN1CCC(=C2c3ccccc3C=Cc3ccccc32)CC1 [Cyproheptadine hydrochloride (Periactin)] | 90.8% and 86.3% | 83% | 77.3% | 89% | 72.5% | 91.5% | 81.1% | 85%
3 | COc1ccc(CCC(=O)Nc2nc3ccc(Cl)cc3s2)cc1OC | 95.4% and 97% | 92% | 97.3% | 96.3% | 94.6% | 97.8% | 91.4% | 87.5%
4 | COc1cc(/C=C/C(=O)CC(=O)/C=C/c2ccc(O)c(OC)c2)ccc1O [Curcumin] | 90.9% and 87% | 91.9% | 87.3% | 75.7% | 47.8% | 59.1% | 60.6% | 69.3%
5 | C[C@H](CCC(=O)O)[C@H]1CC[C@H]2[C@@H]3[C@H](O)C[C@@H]4C[C@H](O)CC[C@]4(C)[C@H]3C[C@H](O)[C@]12C [Cholic acid] | 94.2% and 93.3% | 100% | 91.6% | 98% | 98.9% | 97.6% | 98.5% | 98.9%
6 | O=c1ccn(C2OC(CO)C(O)C2O)c(=O)[nH]1 (stereo not given) | 90.3% and 93.8% | 99.6% | 99.2% | 97.5% | 100% | 100% | 100% | 95.4%
7 | C=C1CCC[C@]2(C)C[C@@H]3OC(=O)C(C)=C3C[C@@H]12 [Atractylenolide II] | 107% and 105% | 99.7% | 96.8% | 102% | 101% | 106% | 103% | 106%
8 | CC1(C)O[C@@H]2[C@@H](CO[C@@]3(COS(N)(=O)=O)OC(C)(C)O[C@@H]23)O1 [Topiramate] | 99.1% and 107% | 99.3% | 104% | 106% | 107% | 105% | 104% | 113%
9 | CCOC(=O)/C=C/c1ccc(O)c(O)c1 [Ethyl caffeate] | 88.5% and 88.6% | 95% | 44.4% | 80.5% | 78.1% | 78.1% | 76.8% | 77.7%
10 | CNc1cccc(CCOc2ccc3c(c2)CN(CC(F)(F)F)C(=O)[C@H](CC(=O)O)C3)n1 | 101% | 91.5% | 96.1% | 102% | 97.7% | 98.6% | 100% | 106%
11 | COC(=O)C=Cc1ccc(O)cc1 [Methyl 4-hydroxycinnamate] | 95% and 87.9% | 82.3% | 83.5% | 97.5% | 85.6% | 95.2% | 105% | 105%
12 | CS(=O)(=O)c1cccc(CNc2nc(Nc3ccc4c(c3)CCC(=O)N4)ncc2C(F)(F)F)c1 | 77% and 90.4% | 98.3% | 49.7% | 48.8% | 8.16% | 5.1% | 9.56% | 16.9%
13 | N[C@@H]1CCCCN(c2c(F)cc3c(=O)c(C(=O)O)cn(C4CC4)c3c2Cl)C1 [Besifloxacin HCl (Besivance)] | 97.5% and 91.4% | 99.9% | 99.3% | 96.6% | 97.6% | 98.3% | 121% | 95.6%
14 | C#CCC(Cc1cnc2nc(N)nc(N)c2n1)c1ccc(C(=O)N[C@@H](CCC(=O)O)C(=O)O)cc1 (stereo not given in full) [Pralatrexate(Folotyn)] | 98.1% and 106% | 45.8% | 109% | 108% | 102% | 73.9% | 98.6% | 104%
15 | C=C[C@H]1CN2CC[C@H]1C[C@H]2[C@H](O)c1ccnc2ccc(OC)cc12 [Quinine hydrochloride dihydrate] | 90.8% and 92.7% | 88% | 87.7% | 86.5% | 79.7% | 93.2% | 88.9% | 84.9%
16 | C1CNCCNCCNCCN1 [Cyclen] | 100% and 102% | 106% | 107% | 111% | 103% | 103% | 105% | 102%
17 | CC(C)(O)C1CCC(C)(C2C(O)CC3(C)C4CC(O)C5C(C)(C)C(O)CCC56CC46CCC23C)O1 (stereo not given) [Cyclogalegenol] | 93.6% and 88.3% | 89.8% | 93.5% | 104% | 94% | 95.7% | 97.4% | 103%
18 | C[C@@H](NCCCc1cccc(C(F)(F)F)c1)c1cccc2ccccc12 [AMG-073 HCl (Cinacalcet hydrochloride)] | 21.9% and 38.4% | 19.4% | 57.1% | 50.4% | 27% | 24.2% | 1.48% | 10.2%
19 | COc1ccc(C(=O)O)c(O)c1 [4-Methoxysalicylic acid] | 104% and 95.4% | 107% | 98.6% | 99.3% | 98.1% | 106% | 101% | 106%
20 | COc1nc(C)cnc1NS(=O)(=O)c1cccnc1-c1ccc(-c2nnco2)cc1 [Zibotentan (ZD4054)] | 98.4% and 103% | 98.4% | 99% | 97.6% | 100% | 97.5% | 102% | 105%

Row | Compound | cell viability ([1]; SRSF2 genotype: SRSF2 P95H/wt) | cell viability ([1]; SRSF2 genotype: SRSF2 wt/wt) | cell viability ([2]; SRSF2 genotype: SRSF2 P95H/wt) | cell viability ([2]; SRSF2 genotype: SRSF2 wt/wt) | cell viability ([3]; SRSF2 genotype: SRSF2 P95H/wt) | cell viability ([3]; SRSF2 genotype: SRSF2 wt/wt) | cell viability ([4]; SRSF2 genotype: P95H/wt) | cell viability ([4]; SRSF2 genotype: wt/wt)
21 | O=c1ccoc2cc(O)ccc12 [7-Hydroxy-4-chromone] | 102% and 95.6% | 93.5% | 99.1% | 104% | 98.9% | 104% | 97.1% | 96.3%
22 | C[C@@H](O[C@H]1OCCN(Cc2n[nH]c(=O)[nH]2)[C@H]1c1ccc(F)cc1)c1cc(C(F)(F)F)cc(C(F)(F)F)c1 [Aprepitant (MK-0869)] | 52.7% and 46% | 56.8% | 73% | 56.1% | 56.2% | 64.3% | 45.8% | 56.8%
23 | C[C@H](NC(=O)C(=O)Nc1ccccc1C(C)(C)C)C(=O)N[C@@H](CC(=O)O)C(=O)COc1c(F)c(F)cc(F)c1F | 106% and 107% | 108% | 111% | 107% | 90.2% | 101% | 111% | 106%
24 | CCCCCCCCN=c1ccn(CCCCCCCCCCn2ccc(=NCCCCCCCC)cc2)cc1 [Octenidine Dihydrochloride] | 0.46% and 0.39% | 0.55% | 0.32% | 0.34% | 0.3% | 0.33% | 0.29% | 0.41%
25 | O=C(O)Cc1ccccc1Nc1c(Cl)cccc1Cl [Diclofenac Sodium] | 94.9% and 97.8% | 102% | 103% | 110% | 108% | 100% | 91.1% | 102%
26 | Cc1ccnc(NS(=O)(=O)c2ccc(N)cc2)n1 [Sulfamerazine] | 99.9% and 106% | 101% | 105% | 104% | 99.7% | 107% | 107% | 89.9%
27 | COc1ccc2cc1Oc1ccc(cc1)C[C@H]1c3cc(c(OC)cc3CCN1C)Oc1c(O)c(OC)cc3c1[C@H](C2)N(C)CC3 [Fangchinoline] | 5.78% and 5.22% | 5.07% | 12.1% | 1.57% | 0.48% | 0.53% | 0.4% | 0.56%
28 | CNC[C@H](O)[C@@H](O)[C@H](O)[C@H](O)CO.CNC[C@H](O)[C@@H](O)[C@H](O)[C@H](O)CO.O=C([O-])CN(CCN(CC(=O)[O-])CC(=O)O)CCN(CC(=O)[O-])CC(=O)O.[Gd+3] [Gadopentetate Dimeglumine] | 96.2% and 95.2% | 101% | 94.1% | 98.4% | 99.2% | 98% | 98.2% | 97.7%
29 | CCCCS(=O)(=O)N[C@@H](Cc1ccc(OCCCCC2CCNCC2)cc1)C(=O)O [Tirofiban Hydrochloride] | 94.8% and 103% | 96% | 89.6% | 104% | 101% | 99.6% | 100% | 107%
30 | CCOC(=O)C1=C(C)NC(C)=C(C(=O)OCC)C1 [Diludine] | 99.6% and 92.2% | 104% | 94.3% | 99.7% | 104% | 99.3% | 99.3% | 93.9%
31 | Cc1ccccc1CN1C(=O)C2=C(CCN(Cc3ccccc3)C2)N2CCN=C12 | 48.2% and 48% | 44.5% | 46.4% | 43.9% | 36.8% | 44.5% | 29.3% | 32%
32 | Cc1cccc(Nc2ccncc2S(=O)(=O)NC(=O)NC(C)C)c1 [Torsemide (Demadex)] | 100% and 105% | 102% | 101% | 103% | 105% | 101% | 103% | 104%
33 | COc1ccccc1S(=O)(=O)Nc1ccc2c(c1)CN(C)C(=O)N2 | 81.5% and 75.9% | 76.5% | 48.9% | 46.6% | 33.4% | 34.5% | 27.1% | 40.2%
34 | O=c1c(-n2ccnn2)c[nH]n1-c1cc(N2CCOCC2)ncn1 [Molidustat(BAY 85-3934)] | 96.1% and 100% | 90.2% | 81.8% | 98.1% | 87.9% | 93.6% | 85.2% | 87.9%
35 | CC(C)N1CCN(Cc2cnc(-c3cc(-c4cccc5[nH]ccc45)cc4[nH]ncc34)o2)CC1 | 39.8% and 29.8% | 36.8% | 53.7% | 52.9% | 68.2% | 61.6% | 30.8% | 39.8%
36 | O=C(OC[C@H]1O[C@@H](OC(=O)c2cc(O)c(O)c(OC(=O)c3cc(O)c(O)c(O)c3)c2)[C@H](OC(=O)c2cc(O)c(O)c(OC(=O)c3cc(O)c(O)c(O)c3)c2)[C@@H](OC(=O)c2cc(O)c(O)c(OC(=O)c3cc(O)c(O)c(O)c3)c2)[C@@H]1OC(=O)c1cc(O)c(O)c(OC(=O)c2cc(O)c(O)c(O)c2)c1)c1cc(O)c(O)c(OC(=O)c2cc(O)c(O)c(O)c2)c1 [Tannic acid] | 96.5% and 87.2% | 98.5% | 98.7% | 99.3% | 89.6% | 92.2% | 106% | 94.8%
37 | COc1cc(C=O)cc(OC)c1O [Syringaldehyde] | 110% and 99.8% | 96% | 102% | 112% | 99.2% | 105% | 94.8% | 114%
38 | O=C1OC(COc2ccccc2[N+](=O)[O-])CC1Cc1ccccc1 (stereo not given) | 95.1% and 98.1% | 101% | 93.5% | 103% | 108% | 106% | 117% | 103%
39 | N#CN=C(NCCCCCCOc1ccc(Cl)cc1)Nc1ccncc1 | 26.1% and 17.5% | 25.9% | 16.8% | 26.9% | 6.24% | 1.39% | 6.42% | 6.39%
40 | O=C1O[C@H]2[C@@H]3OC(=O)c4cc(O)c(O)c(O)c4-c4c(cc(O)c(O)c4O)C(=O)OC[C@H]2O[C@@H](OC(=O)c2cc(O)c(O)c(O)c2)[C@@H]3OC(=O)c2cc(O)c(O)c3c2[C@@H]2C1=CC(=O)[C@](O)(O3)C2(O)O [Geraniin] | 94.9% and 95.9% | 103% | 97.3% | 86% | 106% | 97.7% | 96.1% | 92.1%
